# Source: PubChem BioAssay (several laboratories)
# Rows were chosen to be rich in hits. Some 4.5% of all compounds tested hit in one or more screens of this group.
# CSC inhib: cancer stem cell inhibition | actives 1.1% (n = 300,000) | inhibition, % at 7.5 µM | cancer stem cell-like cells viability, luminescence; in the data active = inhibition above about 75%; inconclusive = no clear call, values can overlap the other calls; tested in HMLE shEcad cells
# Mdm2 MdmX PPI: inhibitors of human Mdm2/MdmX interaction; SaOS-2 split-luciferase Mdm2/MdmX complementation, luminescence; inhibition, % at 8 µM; actives 3% (n = 330,000); AID 485346;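 active = inhibition of at least 50% at 8 µM in the primary screen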
# 697 NFkB inh: inhibitors of the PMA/ionomycin-induced NF-kB reporter in 697 B cells. 697 B-cell NF-kB luciferase reporter, 16 h. inhibition, % at 4 µM. actives 0.33% (n = 330,000). AID 435022; in the data active = inhibition above about 35%
# Jurkat NFkB inh: lowers PMA/ionomycin-induced NF-kB signal in Jurkat cells | AID 435003 | actives 0.53% (n = 330,000) | PMA/ionomycin-induced NF-kB luciferase reporter, luminescence | inhibition, % at 4 µM; in the data active = inhibition above about 50%
# Gli-Sufu antag: Gli-Sufu pathway antagonism. Sufu-KO-LIGHT fibroblasts, Gli luciferase reporter luminescence. inhibition, % at 5 µM. actives 0.74% (n = 340,000). AID 588413;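 active = inhibition above about 55%, limit read from the data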;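 also: 0% = DMSO-treated cells and 100% = wells with medium but no cells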
# aSyn 5UTR inh: MLPCN primary screen, SNCA 5' untranslated region | alpha-synuclein 5'UTR reporter, inhibitor activity | inhibition, % (tested at 7.5 µM) | actives 0.82% (n = 300,000); in the data active = inhibition above about 60%; inconclusive = no clear call, values can overlap the other calls;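 also: H4 neuroglioblastoma cells stably carrying SNCA 5'UTR luciferase fusion; 0% = DMSO wells and 100% = positive control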
# Jurkat NFkB conf: lowers PMA/ionomycin-induced NF-kB signal in Jurkat cells | actives 27% (n = 2,700) | shares compounds with Jurkat NFkB inh | Jurkat NF-kB luciferase, 16 h | AID 435020 | inhibition, % at 4 µM;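 active = inhibition reaching about 45% at 4 µM in either replicate, limit read from the data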;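 also: plate controls were PMA/ionomycin stimulated DMSO wells for no effect and unstimulated DMSO wells for full effect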
# * hit, by the source's call; ? = inconclusive; . = no result given.
SMILES,CSC inhib,Mdm2 MdmX PPI,697 NFkB inh,Jurkat NFkB inh,Gli-Sufu antag,aSyn 5UTR inh,Jurkat NFkB conf
Cc1ccc(S(=O)(=O)c2nc(-c3ccco3)oc2SC(C)C)cc1,2.3,8.5,-16.8,3.5,3.6,32.8,.
N#Cc1cc(S(=O)(=O)c2ccccc2)c(N)[nH]c1=O,-11.1,5.7,2.5,5.2,3.2,-11.0,.
COc1cccc(N2CCN(c3ccc([N+](=O)[O-])cn3)CC2)c1,1.1,18.4,-10.9,63.8*,5.7,-39.2,19.4
COCCCn1cc(C(=O)c2ccccc2OCC(=O)Nc2cccc(F)c2)cc(C#N)c1=O,-5.5,-13.8,-10.2,-0.5,5.0,5.5,.
CC/C(=N\NC(=O)c1csc(C)c1C)c1cccs1,.,-159.6,-156.8,-156.6,-106.5,-181.8,-29.4
CCOc1ccc(NC(=O)COc2ccc(C(=O)NCc3cccc(OC)c3)cc2OC)cc1,-5.0,-0.6,17.8,8.3,-1.8,.,.
CCC(C)(C)NC(=S)Nc1ccc(-c2nc3ccc(C)cc3s2)cc1,26.2,-295.3,-157.1,-174.9,-97.3,-78.5,-127.6
CCn1cc(CN2CCC(C(=O)Nc3cccc(-c4cccc(OC)c4)c3)CC2)c(C)n1,-7.4,22.0,9.7,-0.8,-23.8,-14.1,.
CC(C)c1ccc(-n2cnn(-c3ncccc3[N+](=O)[O-])c2=O)cc1,1.3,-159.1,-155.1,-204.0,-118.9,-26.6,-126.0
COC(=O)c1sc(N2CCN(c3ccc(Cl)cc3)CC2)nc1N,-0.4,22.5,-21.0,60.6*,7.5,-27.7,6.9
CC(C)Cc1nnc(NC(=O)CCC(=O)N2CCN(c3ccc(F)cc3)CC2)s1,-27.5,17.6,13.0,-6.9,4.6,25.7,.
C[C@@H](NC(=O)[C@@H]1Cc2ccccc2CN1C(=O)OC(C)(C)C)C(=O)NC1CCCC1,-14.6,16.1,-1.6,5.2,-13.6,-25.7,.
O=C(Nc1nccs1)c1ccc2ccccc2c1,.,-167.6,-158.1,-159.0,-79.5,-114.2,-106.0
O=C(Nc1ccc2c(c1)OCO2)c1ccc(Cl)s1,8.6,-184.5,-87.6,-154.6,-53.9,-194.4,-87.2
CN(C)c1cccc(C(=O)OCC(=O)NCC2CCCO2)c1 (stereo not drawn),-21.2,25.6,4.4,6.6,14.1,-23.3,.
COc1ccc(OCC(=O)Nc2ccc(OC)c(S(=O)(=O)N3CCCCC3)c2)cc1,34.7,-3.3,-36.2,50.1*,2.1,-95.8,19.3
O=C(Nc1ccc(N2CCCCCC2)cc1)c1ccccc1Cl,4.4,0.1,-104.1,-25.9,-76.6,-252.4,.
Cc1ccc(-n2nnnc2-c2cnc3ccc(Cl)cc3c2-c2ccccc2)cc1,57.9,47.9,-7.4,58.6*,4.6,10.8,21.9
CC(C)[C@H](NC(=O)c1ccccc1Cl)C(=O)Nc1ccc(S(=O)(=O)Nc2nccs2)cc1,9.3,-37.1,-23.8,-12.6,-8.7,.,.
COc1ccc(-c2csc(Nc3ccccc3)n2)cc1,.,-200.2,-171.6,-196.5,-121.1,-150.4,-81.7
CC(C)NC(=O)NC(=O)COc1ccc(Br)cc1Br,-14.9,-108.0,-205.5,-204.8,-99.3,-11.1,-93.8
CCOc1ccc(C(=O)NC(=S)Nc2ccc(NC(=O)c3ccco3)cc2)cc1[N+](=O)[O-],38.3,22.4,-13.6,-4.4,-8.6,-6.3,.
COc1cc(OC)c(/C=C2\C(=O)Nc3ccccc32)c(OC)c1,59.7,47.5,-10.4,55.9*,-8.2,.,53.7*
C/C(=C\C(=O)c1ccc(C)cc1)Nc1cccc(O)c1,8.4,-184.2,-188.1,-186.3,-9.4,-284.5,-7.1
O=C(C1CCN(S(=O)(=O)c2ccccc2F)CC1)N1CCN(Cc2ccc3c(c2)OCO3)CC1,.,16.6,1.3,4.5,1.7,.,.
CC(Oc1ncnc2ccccc12)C(=O)Nc1cccc(S(=O)(=O)N2CCOCC2)c1 (stereo not drawn),-6.8,-17.4,1.5,-10.4,0.8,5.0,.
CCOc1ccc(CCNC(=O)CCNC(=O)c2ccco2)cc1OCC,-9.5,19.0,24.6,9.0,-27.4,5.7,.
O=C(CCCc1nc(-c2ccc(Cl)cc2)no1)NC1CCCCC1,13.4,4.3,-19.1,3.1,18.3,-22.7,.
COc1ccc(C2C(C(=O)Nc3cc(OC)c(OC)c(OC)c3)c3ccccc3C(=O)N2C)cc1 (stereo not drawn),.,47.6,-70.0,75.2*,1.1,97.9*,21.8
CC(=O)c1cccc(Nc2nc(-c3ccccc3)cs2)c1,9.8,-350.9,-221.5,-265.2,-138.8,-144.9,-103.0
